Inconclusive results are not listed. The source made the active and inactive calls. Unless noted, calls come from the whole dose curve; as a rule, active = well fitted curve in the direction sought with a large enough effect; inconclusive = small, poorly fitted or top-dose-only effect, or another doubt; inactive = no such curve, though single readings can be large; an effect the other way counts as inactive or inconclusive.
Experiments:
[1] = molecular target: Lysosomal acid glucosylceramidase (Homo sapiens) (UniProt P04062); experiment: Glucocerebrosidase-p2 (AID 348; in the data active = potency below about 10 µM; note: potency is the fitted concentration of half-maximal effect); conditions: purified GBA, blue fluorogenic substrate, 40 min
Outline: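 Normal human glucocerebrosidase (0.2 nM) with blue fluorogenic substrate (80 uM final) in citrate/phosphate pH 5.9 with 10mM sodium taurocholate, 0.01% tween-20; 40 min RT, NaOH/glycine stop; fluorescence Ex 365/Em 440; AC50 from a titration from 0.6 nM upwards.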

[2] = AP1 Signaling Pathway (AID 357; active = well fitted curve in either direction with a large enough effect, not every such curve was filed as active; note: % is set by controls: 0 for no effect and ±100 for the full control effect); conditions: ME-180 AP-1-bla reporter, EGF-induced, beta-lactamase ratio, 5 h; at 7.69 µM (top of the series) unless noted
Outline: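 AP-1-bla ME-180 cells with beta-lactamase reporter under AP-1 response element, stimulated with EC50 EGF; compounds titrated, 5 hours at 37 degrees Celsius. CCF4 read at 460/530 nm ratio; positive and negative modulators judged by AC50.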

[3] = molecular target: Cytochrome P450 1A2 (Homo sapiens) (UniProt P05177); experiment: p450-cyp1a2 (AID 410; calls by dose curve; note: potency is the fitted concentration of half-maximal effect;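 for activity change, negative = inhibition: -100% = full effect of reference inhibitor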); conditions: recombinant CYP1A2, luciferin-ME demethylation, luminescence; series mostly up to 57 µM
Sequence of Cytochrome P450 1A2 (Homo sapiens) (P05177 whole entry, looked up): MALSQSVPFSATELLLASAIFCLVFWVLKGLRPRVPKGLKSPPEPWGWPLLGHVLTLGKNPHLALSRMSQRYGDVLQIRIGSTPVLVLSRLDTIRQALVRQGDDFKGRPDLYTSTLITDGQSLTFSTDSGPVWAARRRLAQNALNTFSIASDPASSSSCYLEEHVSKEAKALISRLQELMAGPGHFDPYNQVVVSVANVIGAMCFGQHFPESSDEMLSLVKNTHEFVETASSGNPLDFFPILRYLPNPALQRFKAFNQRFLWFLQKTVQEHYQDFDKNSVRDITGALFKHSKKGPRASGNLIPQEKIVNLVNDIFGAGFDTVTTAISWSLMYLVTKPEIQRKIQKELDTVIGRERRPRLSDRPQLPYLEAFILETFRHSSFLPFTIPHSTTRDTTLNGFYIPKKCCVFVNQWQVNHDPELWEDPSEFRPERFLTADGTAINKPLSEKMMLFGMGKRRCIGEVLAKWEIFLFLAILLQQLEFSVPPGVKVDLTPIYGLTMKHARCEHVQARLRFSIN
Outline: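 O-Demethylation of luciferin 6' methyl ether by human CYP1A2 is monitored as luciferase luminescence. Substrate sits at Km (100uM); enzyme is 20nM. Values are scaled to 57 uM furafylline as maximal inhibition.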

[4] = Stat Signaling Pathway (AID 446; active = well fitted curve in either direction with a large enough effect, not every such curve was filed as active;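 note: ME-180 cervical cancer cells given 40 pM IL-6 alongside compound; SIE-controlled beta-lactamase reporter measured as 460/530 nm FRET emission ratio; % is set by controls: 0 for no effect and ±100 for the full control effect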); conditions: ME-180 (cervical carcinoma) SIE beta-lactamase reporter, IL-6 stimulated, 5 h; at 7.69 µM (top of the series) unless noted
Outline: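 Normalization used AC90 stimulation (300 pM IL-6) and AC90 inhibition (125 nM pan-JAK inhibitor at 40 pM IL-6). The underlying signal is SIE-driven beta-lactamase in ME-180 cells after 5 h IL-6 exposure with compound.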

[5] = molecular target: Glucocorticoid receptor (Homo sapiens) (UniProt P04150); experiment: GR-GFP Redistribution (AID 450;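 active = compounds whose dose series gives a full or clear partial fitted curve of increased nuclear translocation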; note: potency is the fitted concentration of half-maximal effect); conditions: U2OS GR-GFP nuclear translocation, laser cytometry, 2 h
Sequence of Glucocorticoid receptor (Homo sapiens) (P04150 whole entry, looked up, the tested form may be a part): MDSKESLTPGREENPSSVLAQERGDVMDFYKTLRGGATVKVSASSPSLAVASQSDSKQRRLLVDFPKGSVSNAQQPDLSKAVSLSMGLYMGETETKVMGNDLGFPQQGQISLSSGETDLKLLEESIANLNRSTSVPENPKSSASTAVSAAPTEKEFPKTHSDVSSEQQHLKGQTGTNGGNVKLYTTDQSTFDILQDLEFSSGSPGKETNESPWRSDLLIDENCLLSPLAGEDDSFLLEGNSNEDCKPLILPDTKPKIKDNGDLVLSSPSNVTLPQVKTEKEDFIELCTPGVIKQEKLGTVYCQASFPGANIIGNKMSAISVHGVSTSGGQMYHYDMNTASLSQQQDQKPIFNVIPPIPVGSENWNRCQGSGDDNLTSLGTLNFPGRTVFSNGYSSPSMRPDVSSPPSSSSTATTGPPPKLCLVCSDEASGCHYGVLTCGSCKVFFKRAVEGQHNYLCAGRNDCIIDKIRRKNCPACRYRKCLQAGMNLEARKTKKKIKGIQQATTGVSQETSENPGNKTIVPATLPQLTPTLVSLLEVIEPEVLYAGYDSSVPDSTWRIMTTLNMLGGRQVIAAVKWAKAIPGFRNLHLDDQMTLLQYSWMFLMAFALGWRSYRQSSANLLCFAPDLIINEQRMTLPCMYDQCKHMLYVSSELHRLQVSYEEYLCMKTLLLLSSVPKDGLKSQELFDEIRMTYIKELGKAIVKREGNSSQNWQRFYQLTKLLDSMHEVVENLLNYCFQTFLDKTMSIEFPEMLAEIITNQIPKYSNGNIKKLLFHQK

[6] = molecular target: Glucocorticoid receptor (Homo sapiens) (UniProt P04150); experiment: GR-EFC Redistribution (AID 451; calls by dose curve; note: potency is the fitted concentration of half-maximal effect); conditions: CHO-K1 GR-EFC translocation, beta-gal luminescence, 2 h
Outline: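 CHO-K1 cells stably expressing nuclear-localized β-gal enzyme acceptor and GR fused C-terminally to the enzyme donor fragment; ligand-driven nuclear translocation restores β-gal by complementation. Compounds titrated up to 46 uM final, 2 h at 37 °C; luminescence read.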

[7] = molecular target: Mitogen-activated protein kinase 10 (Mus musculus) (UniProt Q61831); experiment: JNK3 AlphaScreen Assay (AID 530; active = well fitted curve in either direction with a large enough effect, not every such curve was filed as active;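 note: kinase came from lysate of stimulated human HepG2 cells; signal reports phosphorylation of biotinylated GST-cJun 1-79 at Ser73 with 10 µM ATP; % is set by controls: 0 for no effect and ±100 for the full control effect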); conditions: JNK3 lysate, c-Jun phosphorylation; series mostly up to 57.1 µM
Outline: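 Phosphorylation of biotinylated GST-cJun(1-79) at Ser73 is measured by AlphaScreen proximity luminescence. Enzyme is JNK3 in HepG2 lysates activated with interleukin-1beta and tumor necrosis factor alpha; ATP is 10 uM final.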

[8] = molecular target: Cytochrome P450 3A4 (Homo sapiens) (UniProt P08684); experiment: qHTS Assay for Activators of Cytochrome P450 3A4 (AID 885); conditions: recombinant CYP3A4, Luciferin-PPXE luminescence, 60 min; series mostly up to 57.1 µM; note: nearly all actives have a fitted effect of over 65% in size
Sequence of Cytochrome P450 3A4 (Homo sapiens) (P08684 whole entry, looked up): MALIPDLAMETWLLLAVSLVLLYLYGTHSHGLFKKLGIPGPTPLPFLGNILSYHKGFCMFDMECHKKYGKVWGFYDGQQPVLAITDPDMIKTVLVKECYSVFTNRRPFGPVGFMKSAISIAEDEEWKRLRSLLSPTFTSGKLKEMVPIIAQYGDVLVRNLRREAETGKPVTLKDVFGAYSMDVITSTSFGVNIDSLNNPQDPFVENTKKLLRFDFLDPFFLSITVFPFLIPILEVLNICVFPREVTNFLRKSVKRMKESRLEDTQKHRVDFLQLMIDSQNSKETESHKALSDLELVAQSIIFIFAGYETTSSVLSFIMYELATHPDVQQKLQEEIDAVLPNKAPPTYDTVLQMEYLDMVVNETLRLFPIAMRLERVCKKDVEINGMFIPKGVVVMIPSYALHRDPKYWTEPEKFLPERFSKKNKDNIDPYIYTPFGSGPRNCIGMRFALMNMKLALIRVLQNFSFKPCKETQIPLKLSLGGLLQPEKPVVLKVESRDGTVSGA
Outline: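 Human CYP3A4 dealkylates Luciferin-PPXE to luciferin, which luciferase detection converts to light. Substrate was at its KM (25uM), buffer 200mM KPO4, reaction 60 min at RT.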

[9] = qHTS Assay for Lipid Storage Modulators (AID 1519; calls by dose curve); conditions: Drosophila S3 cells, BODIPY lipid droplet/cell ratio, laser cytometry, cells loaded with oleic acid
Outline: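 Cells seeded at 5,000 per well were treated with compounds over a concentration series and loaded with oleic acid (400 uM, as added). Lipid droplet fluorescence (488 nm excitation, 500-530 nm channel) was read by laser-scanning cytometry and normalized to 20 uM Triacsin C.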

[10] = molecular target: Dual specificity protein kinase CLK4 (Homo sapiens) (UniProt Q9HAZ1); experiment: qHTS Assay for Inhibitors of CDC-like Kinase 4 (ADP-Glo Assay) (AID 1771); conditions: recombinant CLK4, ADP-Glo luminescence; series mostly up to 80 µM; note: nearly all actives have a fitted effect of over 70% in size; note: potency is the fitted concentration of half-maximal effect
Sequence of Dual specificity protein kinase CLK4 (Homo sapiens) (Q9HAZ1 whole entry, looked up): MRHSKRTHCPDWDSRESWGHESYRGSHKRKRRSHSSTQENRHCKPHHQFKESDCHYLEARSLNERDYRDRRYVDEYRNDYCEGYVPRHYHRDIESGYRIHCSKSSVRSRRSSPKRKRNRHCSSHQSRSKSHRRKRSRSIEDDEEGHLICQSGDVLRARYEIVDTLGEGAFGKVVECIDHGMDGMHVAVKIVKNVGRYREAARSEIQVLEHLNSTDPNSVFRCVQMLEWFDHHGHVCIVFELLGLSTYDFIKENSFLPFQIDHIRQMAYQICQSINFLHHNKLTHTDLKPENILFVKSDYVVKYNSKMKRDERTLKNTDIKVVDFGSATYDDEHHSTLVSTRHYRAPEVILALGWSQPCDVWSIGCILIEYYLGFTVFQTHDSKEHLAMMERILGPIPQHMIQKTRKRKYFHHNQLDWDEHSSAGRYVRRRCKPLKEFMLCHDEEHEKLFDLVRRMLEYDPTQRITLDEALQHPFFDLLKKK
Outline: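 Compounds are pin-transferred onto substrate mix (100 uM RS peptide, 1 uM ATP), then 25 nM Clk4 is added. After 1 hr at room temperature, ADP-Glo reagent runs 45 min, detection reagent 30 min, then luminescence is read.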

[11] = Primary qHTS for small molecule stabilizers of the endoplasmic reticulum resident proteome: Secreted ER Calcium Modulated Protein (SERCaMP) assay (AID 1508630); conditions: SH-SY5Y GLuc-SERCaMP (Gaussia luciferase released on ER calcium loss) secretion, thapsigargin, luminescence; series mostly up to 38.4 µM; note: % is set by controls: 0 for no effect and ±100 for the full control effect
Outline: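 The SH-SY5Y reporter protocol was run at 3 concentrations up to 38.3 uM (primary) or 11 concentrations (follow-up): 16 h compound, 100 nM thapsigargin for 4 h, then extracellular luciferase luminescence.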

[12] = molecular target: Rap guanine nucleotide exchange factor 3 (Homo sapiens) (UniProt O95398); experiment: Confirmatory qHTS for antagonist of cAMP-regulated guanine nucleotide exchange factor 3 (EPAC1) (AID 1645880); conditions: EPAC1 Rap1B-BODIPY-GDP exchange, fluorescence; series mostly up to 115 µM;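 note: plate controls were DMSO only for no effect and full effect of the ATA control for full effect; nearly all actives have a fitted effect of over 55% in size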
Sequence of Rap guanine nucleotide exchange factor 3 (Homo sapiens) (O95398 whole entry, looked up): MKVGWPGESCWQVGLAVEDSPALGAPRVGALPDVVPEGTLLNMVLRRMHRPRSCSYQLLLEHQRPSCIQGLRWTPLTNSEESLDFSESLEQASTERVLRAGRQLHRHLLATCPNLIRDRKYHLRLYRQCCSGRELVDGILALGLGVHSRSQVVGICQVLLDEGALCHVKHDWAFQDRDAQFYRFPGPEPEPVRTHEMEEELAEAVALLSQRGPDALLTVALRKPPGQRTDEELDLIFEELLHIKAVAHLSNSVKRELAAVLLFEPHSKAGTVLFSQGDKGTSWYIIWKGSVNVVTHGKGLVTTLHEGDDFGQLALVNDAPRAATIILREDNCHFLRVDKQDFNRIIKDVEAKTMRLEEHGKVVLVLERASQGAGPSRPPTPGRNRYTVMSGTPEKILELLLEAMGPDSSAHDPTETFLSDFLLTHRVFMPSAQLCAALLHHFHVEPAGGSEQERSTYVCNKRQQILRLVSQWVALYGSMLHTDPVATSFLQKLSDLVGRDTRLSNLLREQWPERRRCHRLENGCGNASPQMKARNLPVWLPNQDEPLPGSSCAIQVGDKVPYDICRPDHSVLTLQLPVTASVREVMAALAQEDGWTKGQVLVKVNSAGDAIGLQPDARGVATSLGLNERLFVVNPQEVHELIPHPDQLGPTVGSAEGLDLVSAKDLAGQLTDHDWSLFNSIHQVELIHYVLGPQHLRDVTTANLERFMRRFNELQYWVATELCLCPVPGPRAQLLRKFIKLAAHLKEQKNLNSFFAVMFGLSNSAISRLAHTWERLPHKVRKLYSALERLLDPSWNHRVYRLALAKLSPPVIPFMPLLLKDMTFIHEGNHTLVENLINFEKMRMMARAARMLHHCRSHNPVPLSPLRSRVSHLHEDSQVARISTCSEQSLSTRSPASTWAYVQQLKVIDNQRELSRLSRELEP
Outline: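 Released BODIPY-GDP fluoresces less than Rap1-bound BODIPY-GDP; the signal is followed at 480/540 nm at 5-min intervals over 30 min, after 5 min at room temperature. Reactions contain 100 nM EPAC1, 250 nM RAP1B-BODIPY-GDP and 50 uM GDP; results are normalized to ATA and DMSO.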

[13] = molecular target: Rap guanine nucleotide exchange factor 4 (Homo sapiens) (UniProt Q8WZA2); experiment: Confirmatory qHTS for antagonist of cAMP-regulated guanine nucleotide exchange factor 4 (EPAC2) (AID 1645885); conditions: EPAC2 Rap1B-BODIPY-GDP exchange fluorescence, biochemical; series mostly up to 114 µM; note: nearly all actives have a fitted effect of over 25% in size; note: potency is the fitted concentration of half-maximal effect
Sequence of Rap guanine nucleotide exchange factor 4 (Homo sapiens) (Q8WZA2 whole entry, looked up): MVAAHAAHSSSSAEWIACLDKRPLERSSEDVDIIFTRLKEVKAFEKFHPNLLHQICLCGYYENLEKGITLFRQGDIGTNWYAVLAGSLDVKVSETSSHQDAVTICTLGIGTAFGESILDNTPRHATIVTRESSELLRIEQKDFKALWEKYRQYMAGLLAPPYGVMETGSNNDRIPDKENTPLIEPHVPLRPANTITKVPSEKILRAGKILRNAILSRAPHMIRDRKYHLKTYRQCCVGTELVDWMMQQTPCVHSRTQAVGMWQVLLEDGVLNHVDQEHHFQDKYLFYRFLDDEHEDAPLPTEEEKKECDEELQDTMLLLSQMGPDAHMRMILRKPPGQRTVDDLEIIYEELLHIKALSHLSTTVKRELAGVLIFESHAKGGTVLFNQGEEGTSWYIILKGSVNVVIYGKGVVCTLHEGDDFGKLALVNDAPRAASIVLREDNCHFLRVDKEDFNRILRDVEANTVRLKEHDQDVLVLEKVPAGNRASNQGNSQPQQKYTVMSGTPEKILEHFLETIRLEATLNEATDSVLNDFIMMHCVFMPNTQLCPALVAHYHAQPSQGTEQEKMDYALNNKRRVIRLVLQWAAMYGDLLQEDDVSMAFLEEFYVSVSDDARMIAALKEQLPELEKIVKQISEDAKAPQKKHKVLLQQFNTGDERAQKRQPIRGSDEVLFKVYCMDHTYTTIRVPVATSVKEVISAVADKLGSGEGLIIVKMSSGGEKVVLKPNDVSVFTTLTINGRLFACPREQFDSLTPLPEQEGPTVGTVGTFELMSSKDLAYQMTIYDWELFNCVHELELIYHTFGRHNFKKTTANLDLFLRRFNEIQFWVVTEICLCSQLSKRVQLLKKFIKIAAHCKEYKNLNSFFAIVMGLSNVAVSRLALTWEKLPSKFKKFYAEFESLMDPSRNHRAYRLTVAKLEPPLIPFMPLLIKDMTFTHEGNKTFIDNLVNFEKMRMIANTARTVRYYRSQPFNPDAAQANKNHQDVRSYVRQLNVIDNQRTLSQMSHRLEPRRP

[14] = NFAT Signaling Pathway (AID 444; active = well fitted curve in either direction with a large enough effect, not every such curve was filed as active); conditions: Jurkat NFAT-bla M1, carbachol, beta-lactamase ratio, 5 h
Outline: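 Jurkat cells carrying an NFAT-driven β-lactamase reporter and co-transfected muscarinic M1 receptor were treated with compound plus carbachol (1 uM final, an EC50 level) for 5 h at 37 °C. CCF4 loading followed for 1 h at RT; 460/530 nm ratio gave %activity.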

[15] = molecular target: 3',5'-cyclic-AMP phosphodiesterase 4B (Homo sapiens) (UniProt Q07343); experiment: qHTS Assay for Inhibitors of PDE-IV (AID 607; active = well fitted activation curve with a large enough effect in the main read-out, with a control signal flat, not every such curve was filed as active; note: % of control where 0% means no effect); conditions: HEK293 ACTOne CNG channel cells, membrane potential fluorescence; series mostly up to 22.9 µM
Outline: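 HEK293 ACTOne cells with CNG channel (1000/well), endogenous PDE4; membrane potential dye, compounds up to 22.9 uM final. Fluorescence Ex 535/Em 590; RO 20-1724 (100 uM final) as reference.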

[16] = molecular target: Dual specificity protein kinase CLK4 (Homo sapiens) (UniProt Q9HAZ1); experiment: qHTS Assay for Inhibitors of CDC-like Kinase 4 (Kinase-Glo Assay) (AID 1770); conditions: recombinant Clk4, Kinase-Glo ATP depletion luminescence; series mostly up to 66.7 µM; note: % is set by controls: 0 for no effect and ±100 for the full control effect; nearly all actives have a fitted effect of over 65% in size
Outline: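 Inhibition was judged from remaining ATP, measured by Ultra-Glo luciferase bioluminescence after Clk4 (25 nM) had acted on RS peptide at 1 uM ATP for 4.5 hours, room temperature.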

[17] = molecular target: Dual specificity protein kinase CLK4 (Homo sapiens) (UniProt Q9HAZ1); experiment: qHTS Assay for Inhibitors of CDC-like Kinase 4 (ADP-FP Assay) (AID 1795); conditions: Transcreener ADP fluorescence polarization; series mostly up to 50 µM;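 note: recombinant human CLK4 phosphorylating RS repeat peptide at 1 µM ATP; % is set by controls: 0 for no effect and ±100 for the full control effect; nearly all actives have a fitted effect of over 60% in size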
Outline: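 Inhibition of ADP formation by 6.25 nM Clk4 is measured using 1 uM ATP and 100 uM RS repeat peptide over one hour. Produced ADP displaces a fluorescent tracer from antibody, lowering polarization.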

[18] = molecular target: Ubiquitin carboxyl-terminal hydrolase 1 (Homo sapiens) (UniProt O94782); experiment: Inhibitors of USP1/UAF1: Pilot qHTS (AID 504865); conditions: purified USP1/UAF1, Ub-rhodamine cleavage fluorescence; series mostly up to 54.9 µM; note: nearly all actives have a fitted effect of over 35% in size; note: potency is the fitted concentration of half-maximal effect
Sequence of Ubiquitin carboxyl-terminal hydrolase 1 (Homo sapiens) (O94782 whole entry, looked up): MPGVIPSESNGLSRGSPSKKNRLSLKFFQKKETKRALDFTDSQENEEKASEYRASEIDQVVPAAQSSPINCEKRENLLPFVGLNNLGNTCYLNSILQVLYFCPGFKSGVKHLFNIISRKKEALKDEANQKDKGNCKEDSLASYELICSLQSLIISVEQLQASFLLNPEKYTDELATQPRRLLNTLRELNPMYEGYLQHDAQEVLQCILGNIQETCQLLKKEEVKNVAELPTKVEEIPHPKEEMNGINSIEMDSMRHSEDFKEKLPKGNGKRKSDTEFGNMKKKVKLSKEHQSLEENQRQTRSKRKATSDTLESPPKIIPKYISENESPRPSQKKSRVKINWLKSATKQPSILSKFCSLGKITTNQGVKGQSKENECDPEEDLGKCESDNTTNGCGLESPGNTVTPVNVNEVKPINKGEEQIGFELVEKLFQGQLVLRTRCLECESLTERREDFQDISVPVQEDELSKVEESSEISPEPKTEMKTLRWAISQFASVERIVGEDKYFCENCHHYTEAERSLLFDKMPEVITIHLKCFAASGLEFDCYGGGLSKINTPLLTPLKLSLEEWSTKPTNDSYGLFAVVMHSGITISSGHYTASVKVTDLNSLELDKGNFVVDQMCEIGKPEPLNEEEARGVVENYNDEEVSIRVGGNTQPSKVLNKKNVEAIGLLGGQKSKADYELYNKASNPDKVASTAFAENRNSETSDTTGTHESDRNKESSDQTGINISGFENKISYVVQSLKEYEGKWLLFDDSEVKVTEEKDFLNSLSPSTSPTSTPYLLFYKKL
Outline: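 Kinetic fluorescence assay: 1nM USP1/UAF1, 15 min compound preincubation, then 150nM Ub-Rho; 480/540 nm.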

[19] = molecular target: Rap guanine nucleotide exchange factor 3 (Homo sapiens) (UniProt O95398); experiment: Confirmatory qHTS for agonist of cAMP-regulated guanine nucleotide exchange factor 3 (EPAC1) (AID 1645881); conditions: EPAC1 Rap1B BODIPY-GDP exchange fluorescence, 100% = cAMP control response; series mostly up to 154 µM;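 note: EPAC1 catalysed release of BODIPY-GDP from Rap1B seen as fluorescence loss; nearly all actives have a fitted effect of over 75% in size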
[20] = molecular target: Rap guanine nucleotide exchange factor 4 (Homo sapiens) (UniProt Q8WZA2); experiment: Confirmatory qHTS for agonist of cAMP-regulated guanine nucleotide exchange factor 4 (EPAC2) (AID 1645884); conditions: EPAC2 GEF activity, Rap1B-BODIPY-GDP fluorescence, percent relative to cAMP agonist control; series mostly up to 154 µM;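 note: nucleotide exchange releases bodipy-GDP from Rap1 and this lowers its fluorescence; % is set by controls: 0 for no effect and ±100 for the full control effect; nearly all actives have a fitted effect of over 65% in size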
[21] = measured here: cell count channel max response
[22] = measured here: lipid channel max response
[23] = at 7.69 µM (top of the series) unless noted

COc1ccccc1-c1cc(NCc2cccc(C)c2)ncn1
inactive: Potency [1] > 11.4 µM | activity change, negative = inhibition [2] -9.64% | activity, negative = inhibition [4] -2.82% | Potency [5] > 46 µM | Potency [6] > 46 µM | outcome [7] | Potency [8] | activity change, negative = inhibition ([9]; at 57.5 µM (top of the series)) -23.2% | Potency [11] | Potency [12] | Potency [13]
-16.7%: max response [9, 22]
4.86%: max response [9, 21]
active: Potency [3] 1.58 µM | Potency [10] 35.5 µM

CN(Cc1ccco1)c1cc(-c2ccoc2)ncn1
inactive: Potency [1] > 11.4 µM | activity change, negative = inhibition [2] -1.97% | Potency [3] | activity change, negative = inhibition [14, 23] -2.33% | activity, negative = inhibition [4] 18.1% | Potency [5] > 46 µM | Potency [6] > 46 µM | outcome [7] | Potency [15] | activity change, negative = inhibition ([9]; at 57.5 µM (top of the series)) 6.03% | Potency [16] | Potency [10] | Potency [17] | Potency [18] | Potency [11]
23.3%: max response [9, 22]
18%: max response [9, 21]

CC(C)=CCC1=C(O)c2ccccc2C(=O)C1=O
-0.752%: max response [9, 21]
inactive: activity change, negative = inhibition ([9]; at 57.5 µM (top of the series)) -0.846% | Potency [11]
active: Potency [18] 35.5 µM
0.642%: max response [9, 22]

COc1cc(O)c2c(=O)cc(C)oc2c1CC=C(C)C
7.83%: max response [9, 21]
inactive: Potency [8] | activity change, negative = inhibition ([9]; at 57.5 µM (top of the series)) 15% | Potency [11] | Potency [12] | outcome [19] | outcome [20]
active: Potency [13] 22.1 µM
11.5%: max response [9, 22]

Oc1ccc(/C=C\c2cc(O)cc(O)c2)cc1
-19.7%: max response [9, 21]
-17.5%: max response [9, 22]
inactive: activity change, negative = inhibition [2] -2.07% [at 17.2 µM] | activity change, negative = inhibition ([14]; at 17.2 µM (top of the series)) -19.4% | activity change, negative = inhibition ([14]; at 38 µM (top of the series)) -5.74% | activity, negative = inhibition [4] -21.4% [at 17.2 µM] | outcome [7] | Potency [15] | activity change, negative = inhibition ([9]; at 25.7 µM (top of the series)) 2.61% | Potency [18] | Potency [11] | outcome [19] | outcome [20]
active: Potency [13] 44.1 µM

COc1ccccc1CNc1ccnc(-c2ccc3c(c2)OCO3)n1
-4.95%: max response [9, 22]
-12.3%: max response [9, 21]
active: Potency [3] 0.631 µM | Potency [13] 17.5 µM
inactive: activity change, negative = inhibition [2] -17.7% | activity change, negative = inhibition [14, 23] -13.2% | activity, negative = inhibition [4] -21.3% | Potency [5] > 46 µM | Potency [6] > 46 µM | outcome [7] | Potency [8] | activity change, negative = inhibition ([9]; at 57.5 µM (top of the series)) 9.28% | Potency [11] | outcome [19] | outcome [20]

— PubChem BioAssay (NCATS)
